Results on 28 compounds are retold here after PubChem BioAssay (NCATS).

In test [1] the target is Cytochrome P450 3A4 (Homo sapiens) (UniProt P08684). Description: qHTS Assay for Inhibitors and Substrates of Cytochrome P450 3A4 (AID 884). Further: nearly all actives have a fitted effect of over 50% in size. Further: potency means the concentration at half of the fitted maximal effect. The gist of the method: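 Luminescent readout of luciferin produced by CYP3A4 (20 nM) dealkylation of Luciferin-PPXE, 25 uM (its KM). NADPH-driven reaction ran 60 min at RT after 10 min compound preincubation; data scaled to 57 uM ketoconazole as 100% inhibition.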
Sequence of Cytochrome P450 3A4 (Homo sapiens) (P08684 whole entry, looked up): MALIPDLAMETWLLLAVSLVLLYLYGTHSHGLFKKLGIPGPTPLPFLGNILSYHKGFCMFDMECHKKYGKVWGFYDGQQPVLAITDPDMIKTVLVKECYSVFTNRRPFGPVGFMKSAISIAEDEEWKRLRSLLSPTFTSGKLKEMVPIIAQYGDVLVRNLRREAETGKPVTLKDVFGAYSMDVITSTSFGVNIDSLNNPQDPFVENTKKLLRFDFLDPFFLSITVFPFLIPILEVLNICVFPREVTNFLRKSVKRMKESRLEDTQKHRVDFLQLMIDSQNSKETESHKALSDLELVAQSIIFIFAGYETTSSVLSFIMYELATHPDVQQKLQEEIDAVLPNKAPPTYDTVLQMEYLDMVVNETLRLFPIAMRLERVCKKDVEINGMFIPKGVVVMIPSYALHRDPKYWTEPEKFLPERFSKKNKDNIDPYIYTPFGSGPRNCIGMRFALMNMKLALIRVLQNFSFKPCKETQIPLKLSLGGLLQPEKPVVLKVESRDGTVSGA
For orientation: Quantitative high-throughput screening tests each substance at several concentrations.

Test [2] can be described thus: qHTS Assay for Identification of Small Molecule Antagonists for NFkB Signaling Pathway (AID 895; active means well fitted inhibition curve with a large enough effect in the signal ratio, with a control signal flat, not every such curve was filed as active; the % refers to the signal ratio). The gist of the method: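 Beta-lactamase reporter read-out (460 and 530 nm emission ratio, 405 nm excitation, 2 hrs substrate loading RT) after 5 hr stimulation with 10 pM TNF alpha in compound-treated NFkB-bla ME-180 cells in low-serum medium.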
Test [3] concerns the target Muscarinic acetylcholine receptor M1 (Rattus norvegicus) (UniProt P08482). Kind of test: qHTS Assay for Antagonists of Acetylcholine Muscarinic M1 Receptor: Kinetic Measurement of Intracellular Calcium Response (AID 943). Further: nearly all actives have a fitted effect of over 75% in size. Further: potency means the concentration at half of the fitted maximal effect. The gist of the method: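 Antagonism is measured as inhibition of the carbachol-evoked calcium rise in CHO cells transfected with rat M1. Cells are dye-loaded, exposed to compound for 10 min, then stimulated with 100 nM carbachol (EC80).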

For test [4] the target is unchanged. Kind of test: qHTS Assay for Antagonists of Acetylcholine Muscarinic M1 Receptor: Measurement of IP-One Response (AID 944). Further: nearly all actives have a fitted effect of over 75% in size. Further: potency means the concentration at half of the fitted maximal effect. The gist of the method:
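Antagonist mode with rat M1 receptor transfected into CHO cells. Compound is added first for 10 min, carbachol at its EC80 follows for 30 min, and lysis reagents then allow TR-FRET detection of accumulated IP1.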

Test [5] addresses Cytochrome P450 3A4 (Homo sapiens) (UniProt P08684). Kind of test: qHTS Assay for Activators of Cytochrome P450 3A4 (AID 885). Further: nearly all actives have a fitted effect of over 65% in size. The gist of the method:
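Luminescent readout of luciferin formed from 25 uM Luciferin-PPXE (KM level) by 20 nM CYP3A4 in 200 mM KPO4, with 60 min NADPH-driven reaction at room temperature after 10 min compound exposure. Ketoconazole (57 uM) defined 100% inhibition.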

The target of test [6] is Cytochrome P450 2D6 (Homo sapiens) (UniProt P10635). Description: qHTS Assay for Inhibitors and Substrates of Cytochrome P450 2D6 (AID 891). Further: nearly all actives have a fitted effect of over 60% in size. Further: potency means the concentration at half of the fitted maximal effect. The gist of the method:
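Luminescent read-out of luciferin formed by 5 nM human CYP2D6 demethylating 30 uM Luciferin-ME EGE (Km level) over 60 min at room temperature after NADPH regeneration addition. Data normalized to full inhibition by 1.43 uM quinidine.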

For test [7], the target named is Cytochrome P450 2C19 (Homo sapiens) (UniProt P33261). Kind of test: qHTS Assay for Inhibitors and Substrates of Cytochrome P450 2C19 (AID 899). Further: nearly all actives have a fitted effect of over 60% in size. Further: potency means the concentration at half of the fitted maximal effect. The gist of the method: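 5nM enzyme + 10uM Luciferin-H EGE (=KM), 50mM KPO4; cpd pin-transferred, 10 min 37C; NADPH regen, 60 min 37C; stopped w/ luciferin detection reagent, 20 min; luminescence. Normalized to 57uM ketoconazole (AC100).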
Sequence of Cytochrome P450 2C19 (Homo sapiens) (P33261 whole entry, looked up): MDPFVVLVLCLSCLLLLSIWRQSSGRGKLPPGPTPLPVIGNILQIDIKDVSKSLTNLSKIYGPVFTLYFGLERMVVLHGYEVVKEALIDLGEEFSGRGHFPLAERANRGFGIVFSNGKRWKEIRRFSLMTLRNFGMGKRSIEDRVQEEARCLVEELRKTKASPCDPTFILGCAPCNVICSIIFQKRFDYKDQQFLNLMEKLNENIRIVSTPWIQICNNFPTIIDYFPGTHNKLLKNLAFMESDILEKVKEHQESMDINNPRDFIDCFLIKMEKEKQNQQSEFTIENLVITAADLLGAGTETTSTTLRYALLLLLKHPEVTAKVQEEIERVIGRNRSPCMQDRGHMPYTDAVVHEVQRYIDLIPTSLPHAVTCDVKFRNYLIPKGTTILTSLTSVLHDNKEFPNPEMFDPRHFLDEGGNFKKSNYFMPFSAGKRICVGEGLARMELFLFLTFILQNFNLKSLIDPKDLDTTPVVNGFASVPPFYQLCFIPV

For test [8], the target named is Alpha-galactosidase A (Homo sapiens) (UniProt P06280). Description: Counterscreen for Glucocerebrosidase Inhibitors: qHTS Assay for Human alpha-Galactosidase at pH 4.5 (AID 992). The gist of the method: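 Fluorogenic 1536-well qHTS at pH 4.5 (citrate, Tween-20): 2 nM enzyme, 80 uM 4-MU-alpha-galactoside, 20 min room temperature, NaOH/glycine stop. Titration 0.7 nM to 77 uM, data normalized to no-enzyme and full-activity controls, Hill-fitted AC50.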
Sequence of Alpha-galactosidase A (Homo sapiens) (P06280 whole entry, looked up): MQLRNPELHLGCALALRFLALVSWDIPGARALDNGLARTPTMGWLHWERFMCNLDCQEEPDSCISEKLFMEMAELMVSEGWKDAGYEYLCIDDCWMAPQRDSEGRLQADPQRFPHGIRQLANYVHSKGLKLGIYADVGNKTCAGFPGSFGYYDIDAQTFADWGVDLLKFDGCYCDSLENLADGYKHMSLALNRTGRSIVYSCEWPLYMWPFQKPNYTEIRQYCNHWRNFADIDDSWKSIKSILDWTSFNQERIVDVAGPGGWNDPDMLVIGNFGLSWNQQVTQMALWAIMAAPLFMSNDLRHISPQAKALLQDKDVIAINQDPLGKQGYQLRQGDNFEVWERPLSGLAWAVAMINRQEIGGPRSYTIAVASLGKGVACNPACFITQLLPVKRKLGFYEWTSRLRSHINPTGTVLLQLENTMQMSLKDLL

Test [9] addresses Tyrosyl-DNA phosphodiesterase 1 (Homo sapiens) (UniProt Q9NUW8). Description: Confirmation Assay for Inhibitors of Tyrosyl-DNA Phosphodiesterase (TDP1) (AID 489007). Further: potency means the concentration at half of the fitted maximal effect; nearly all actives have a fitted effect of over 40% in size. The conditions noted are these: recombinant human TDP1 enzymatic activity, dose-response. The gist of the method:
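Compounds are preincubated 15 min at room temperature with 1 nM recombinant human Tdp1. The reaction starts on adding 15 nM FITC-phosphotyrosine DNA substrate, runs 5 min, and is detected by AlphaScreen beads after 10 min.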

Test [10] is described as follows: qHTS Assay for Identification of Small Molecule Antagonists for Thrombopoietin (TPO) Signaling Pathway (AID 918). Further: potency means the concentration at half of the fitted maximal effect; nearly all actives have a fitted effect of over 60% in size. The conditions noted are these: TPO-dependent cell signaling reporter, antagonist mode. The gist of the method:
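Inhibitors of TPO signaling are sought by stimulating IL-3-starved murine Ba/F3 cells (human TPO receptor, Glycoprotein IIb-driven luciferase) with TPO at its EC50 of 26 pM alongside compound. After 24 hrs at 37 C, reporter luminescence is measured.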

Test [11] has as its target Pyruvate kinase PKM (Homo sapiens) (UniProt P14618). Kind of test: qHTS Assay for Inhibitors of Human Muscle Pyruvate Kinase (AID 958). The gist of the method: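 Enzyme was run at intermediate activity so both inhibitors and activators could be detected. ATP formed from ADP and PEP by 0.1 nM human PKM2 during a 1 h room-temperature incubation was quantified by coupled luciferase luminescence.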

Test [12] is described as follows: Confirmation and Secondary Assay for Modulators of Hemoglobin Beta Chain Splicing at IVS2 705 locus (AID 930).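 Further: HeLa cells stably expressing the EGFP-705 splicing reporter; GFP fluorescence per well restored by corrected splicing of the IVS2-705 intron in EGFP; series mostly up to about 46 µM.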 The gist of the method:
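Assay measures total GFP intensity per well in HeLa EGFP-705 cells after 2 days with compound; mis-splicing normally truncates EGFP, so fluorescence indicates corrected splicing.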

Test [13] concerns the target Vitamin D3 receptor (Homo sapiens) (UniProt P11473). Kind of test: qHTS for Inhibitors of the vitamin D receptor (VDR): Hit Validation in Primary Screen (AID 602199). Further: potency means the concentration at half of the fitted maximal effect. The conditions noted are these: VDR-coactivator inhibition assay, qHTS confirmation. The gist of the method: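 With 800 nM VDR and 5 uM LG19078 agonist present, compounds were incubated 2 h at ambient temperature with Alexa 647-labelled SRC2-3. Displacement was read as polarization at 620/688 nm.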

Test [14] shares this target. Description: qHTS for Inhibitors of the vitamin D receptor (VDR): Hit Validation using a Fluorescein Assay (AID 602200). Further: potency means the concentration at half of the fitted maximal effect. The settings on record: VDR-coactivator binding, fluorescein fluorescence polarization. The gist of the method: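 Compounds added to VDR ligand-binding domain (1.5 uM) with agonist LG19078 (5 uM) and 5 nM SRC2-3 fluorescein peptide, final concentrations. After 2 h at ambient temperature, polarization of fluorescein emission (Ex 495 nm/Em 520 nm) measured.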

For test [15] the target is unchanged. Description: qHTS for Inhibitors of the vitamin D receptor (VDR): Hit Validation using a Beta-Lactamase Assay (AID 602202). The gist of the method: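 Beta-lactamase reporter read-out (447 nm emission of cleaved FRET substrate, 2 h) after 18 h compound exposure of HEK293 cells carrying a VDR-GAL4 fusion and UAS reporter, stimulated with LG190178.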
Test [16] can be described thus: Confirmation and Secondary Assay for Modulators of Hemoglobin Beta Chain Splicing at IVS2 654 locus (AID 910).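 Further: HeLa cells stably carrying EGFP split by mutant beta-globin IVS2-654 intron; per-well total GFP intensity by laser scanning cytometry after 2-day treatment.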 The gist of the method:
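Readout: per-well total peak green fluorescence (488 nm ex, 500–520 nm em) from objects 5–250 µm, reflecting correct splicing of an EGFP-654 reporter. Compounds were applied for 2 days at 37 °C to overnight-plated HeLa EGFP-654 cells; controls were DMSO and 500 nM IVS2-654 PNA.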

The target in test [17] is Cytochrome P450 2C9 (Homo sapiens) (UniProt P11712). Kind of test: qHTS Assay for Inhibitors and Substrates of Cytochrome P450 2C9 (AID 883). Further: nearly all actives have a fitted effect of over 60% in size. The gist of the method:
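Inhibition of CYP2C9 is scored as loss of luminescence, with 57uM sulphaphenazole defining 100% inhibition. Substrate Luciferin-H is used at 100uM, equal to its KM; enzyme at 10nM in 25mM KPO4, 60 min at 37C with NADPH regeneration.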

Molecules are shown by their SMILES. Values without a mark were called inactive. Records with an inconclusive call do not appear. The list shows a part of the results. Where a call stands in place of a potency, no number is given. Calls of active or inactive are those of the source. Unless noted, the call rests on the fitted dose curve; in most records, active means well fitted curve in the direction sought with a large enough effect; inconclusive means small, poorly fitted or top-dose-only effect, or another doubt; inactive means no such curve, though single readings can be large; an effect the other way counts as inactive or inconclusive.

Sequence of Vitamin D3 receptor (Homo sapiens) (P11473 whole entry, looked up): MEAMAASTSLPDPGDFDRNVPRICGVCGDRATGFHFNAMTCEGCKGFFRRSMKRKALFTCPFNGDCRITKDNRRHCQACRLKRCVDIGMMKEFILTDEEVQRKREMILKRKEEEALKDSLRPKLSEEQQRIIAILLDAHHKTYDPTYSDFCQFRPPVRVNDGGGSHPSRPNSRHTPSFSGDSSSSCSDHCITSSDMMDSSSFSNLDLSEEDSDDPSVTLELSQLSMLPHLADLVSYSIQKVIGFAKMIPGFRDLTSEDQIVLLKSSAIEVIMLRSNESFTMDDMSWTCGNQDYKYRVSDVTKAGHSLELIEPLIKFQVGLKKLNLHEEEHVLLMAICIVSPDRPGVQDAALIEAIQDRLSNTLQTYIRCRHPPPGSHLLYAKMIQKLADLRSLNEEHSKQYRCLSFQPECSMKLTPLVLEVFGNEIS
Sequence of Cytochrome P450 2D6 (Homo sapiens) (P10635 whole entry, looked up): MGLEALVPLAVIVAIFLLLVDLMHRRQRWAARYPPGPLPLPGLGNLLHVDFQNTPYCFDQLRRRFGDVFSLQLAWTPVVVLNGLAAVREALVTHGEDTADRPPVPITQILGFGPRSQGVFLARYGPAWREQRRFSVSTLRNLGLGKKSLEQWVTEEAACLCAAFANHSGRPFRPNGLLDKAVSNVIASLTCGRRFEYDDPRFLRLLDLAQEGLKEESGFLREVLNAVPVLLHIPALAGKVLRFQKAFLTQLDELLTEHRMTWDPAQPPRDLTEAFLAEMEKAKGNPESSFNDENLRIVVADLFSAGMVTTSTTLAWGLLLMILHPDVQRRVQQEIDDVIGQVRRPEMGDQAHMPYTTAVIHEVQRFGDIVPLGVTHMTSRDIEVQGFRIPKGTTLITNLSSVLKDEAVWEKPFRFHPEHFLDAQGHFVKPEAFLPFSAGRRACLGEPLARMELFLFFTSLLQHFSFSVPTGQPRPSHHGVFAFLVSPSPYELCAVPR
Sequence of Muscarinic acetylcholine receptor M1 (Rattus norvegicus) (P08482 whole entry, looked up): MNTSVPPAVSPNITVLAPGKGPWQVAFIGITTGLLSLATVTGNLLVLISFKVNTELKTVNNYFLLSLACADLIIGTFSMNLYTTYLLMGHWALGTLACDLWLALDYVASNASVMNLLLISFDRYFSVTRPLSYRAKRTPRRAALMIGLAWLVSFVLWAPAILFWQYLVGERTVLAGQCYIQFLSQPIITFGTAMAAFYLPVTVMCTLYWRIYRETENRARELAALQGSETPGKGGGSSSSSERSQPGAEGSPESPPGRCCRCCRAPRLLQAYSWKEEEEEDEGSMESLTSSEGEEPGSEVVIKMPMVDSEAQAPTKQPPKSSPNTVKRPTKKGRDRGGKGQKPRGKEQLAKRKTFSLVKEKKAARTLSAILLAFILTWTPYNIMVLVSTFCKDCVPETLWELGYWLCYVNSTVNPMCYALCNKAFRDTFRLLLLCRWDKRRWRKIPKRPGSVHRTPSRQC
Sequence of Cytochrome P450 2C9 (Homo sapiens) (P11712 whole entry, looked up): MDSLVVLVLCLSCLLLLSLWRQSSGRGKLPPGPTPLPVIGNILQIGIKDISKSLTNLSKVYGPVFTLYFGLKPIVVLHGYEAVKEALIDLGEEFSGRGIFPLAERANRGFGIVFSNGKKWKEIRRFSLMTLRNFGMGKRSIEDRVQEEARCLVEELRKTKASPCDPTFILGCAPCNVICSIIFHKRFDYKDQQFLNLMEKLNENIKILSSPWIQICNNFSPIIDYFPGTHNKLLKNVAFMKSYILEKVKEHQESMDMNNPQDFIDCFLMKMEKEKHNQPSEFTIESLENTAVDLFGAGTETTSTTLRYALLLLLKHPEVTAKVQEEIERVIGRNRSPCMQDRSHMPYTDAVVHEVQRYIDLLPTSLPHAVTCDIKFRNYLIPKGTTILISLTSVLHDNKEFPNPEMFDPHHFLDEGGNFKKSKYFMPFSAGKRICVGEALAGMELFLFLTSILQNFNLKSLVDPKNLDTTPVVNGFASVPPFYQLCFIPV
Sequence of Pyruvate kinase PKM (Homo sapiens) (P14618 whole entry, looked up): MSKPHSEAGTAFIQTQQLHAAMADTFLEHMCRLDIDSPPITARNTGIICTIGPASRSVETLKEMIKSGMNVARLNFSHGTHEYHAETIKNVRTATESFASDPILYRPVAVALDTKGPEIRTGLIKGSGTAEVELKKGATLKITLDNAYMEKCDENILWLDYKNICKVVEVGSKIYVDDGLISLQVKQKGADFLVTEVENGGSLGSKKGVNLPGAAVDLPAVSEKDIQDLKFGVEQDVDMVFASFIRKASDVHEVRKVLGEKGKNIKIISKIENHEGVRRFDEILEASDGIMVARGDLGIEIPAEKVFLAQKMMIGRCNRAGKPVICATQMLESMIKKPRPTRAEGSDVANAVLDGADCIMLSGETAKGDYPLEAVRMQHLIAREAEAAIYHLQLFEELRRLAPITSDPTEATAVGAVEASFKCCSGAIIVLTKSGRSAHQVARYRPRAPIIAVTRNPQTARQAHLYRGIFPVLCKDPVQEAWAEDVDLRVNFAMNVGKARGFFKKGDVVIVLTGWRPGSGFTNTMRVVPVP
Sequence of Tyrosyl-DNA phosphodiesterase 1 (Homo sapiens) (Q9NUW8 whole entry, looked up): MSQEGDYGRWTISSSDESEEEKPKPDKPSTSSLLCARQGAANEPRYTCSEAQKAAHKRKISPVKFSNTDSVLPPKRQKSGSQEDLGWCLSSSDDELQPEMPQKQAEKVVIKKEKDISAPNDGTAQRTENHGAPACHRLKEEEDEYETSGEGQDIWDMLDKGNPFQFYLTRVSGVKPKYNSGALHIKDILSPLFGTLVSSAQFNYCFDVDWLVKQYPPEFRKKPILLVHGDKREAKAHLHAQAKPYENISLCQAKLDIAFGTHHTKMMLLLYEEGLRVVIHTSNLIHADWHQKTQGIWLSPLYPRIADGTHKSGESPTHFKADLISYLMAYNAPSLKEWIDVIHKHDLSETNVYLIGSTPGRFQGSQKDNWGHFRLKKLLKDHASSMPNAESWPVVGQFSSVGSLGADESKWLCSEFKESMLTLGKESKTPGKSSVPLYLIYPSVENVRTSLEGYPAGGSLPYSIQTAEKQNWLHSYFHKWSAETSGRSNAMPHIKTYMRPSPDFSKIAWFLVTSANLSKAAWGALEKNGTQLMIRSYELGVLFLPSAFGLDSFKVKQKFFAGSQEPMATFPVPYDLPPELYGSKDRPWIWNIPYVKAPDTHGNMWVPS

`CN(C)CC[C@@H](c1ccccc1)c1ccccn1`: the Potency result in test [1] and in test [2] was “inactive” each time. The figures for the Potency in [3] and in test [4] were 11.2 µM (active) and 10 µM (active), respectively.

Consider `CCN(CC)CCC[C@H](C)Nc1ccnc2cc(Cl)ccc12`, for which the Potency in test [3] is 5.01 µM (active).

With `C[C@@H](CN(C)C)CN1c2ccccc2CCc2ccccc21`, the Potency entry in test [5] was “inactive”. The Potency in [6] is 5.01 µM (active); in test [3], 0.141 µM (active); in [4], 0.126 µM (active).

Take `CC1(C)O[C@@H]2C[C@H]3[C@H]4C[C@H](F)C5=CC(=O)C=C[C@@]5(C)[C@@H]4[C@H](O)C[C@]3(C)[C@]2(C(=O)CO)O1`: the Potency result in [5] and in test [7] was “inactive” throughout.

For `COCCc1ccc(OC[C@H](O)CNC(C)C)cc1`, the Potency entry in test [2] is “inactive”. Also, the call in [8] was inactive.

On to `CCN(CC)CC#CCOC(=O)[C@@](O)(c1ccccc1)C1CCCCC1`, for which, in test [5], the Potency result was “inactive”.

On to `C[C@@H]1COc2c(N3CCN(C)CC3)c(F)cc3c(=O)c(C(=O)O)cn1c23`, for which the Potency entry in test [4] is “inactive”.

On to `CN(C)CCO[C@](C)(c1ccccc1)c1ccccn1`, for which the compound was classed as inactive in test [8].

As to `CN(C)CC[C@H](c1ccc(Br)cc1)c1ccccn1`, in [8], the outcome was inactive.

Regarding `CN(C)[C@H]1C(=O)C(C(=O)NCN2CCCC2)=C(O)[C@]2(O)C(=O)C3=C(O)c4c(O)cccc4[C@@](C)(O)[C@H]3C[C@@H]12`, the Potency in [9] was 8.91 µM (active).

`CO[C@H]1C[C@@H](O[C@@H]2[C@H](C)[C@H](O[C@@H]3O[C@@H](C)C[C@@H](N(C)C)[C@@H]3O)[C@H](C)C[C@]3(CO3)C(=O)[C@H](C)[C@H](O)[C@H](C)[C@H](C)OC(=O)[C@@H]2C)O[C@@H](C)[C@H]1O`: in [5], the Potency entry was “inactive”.

Turning to `CC1=C(C(=O)O)N2C(=O)[C@@H](NC(=O)[C@@H](N)c3ccccc3)[C@@H]2SC1`, in test [2], the Potency result was “inactive”. In addition, the outcome in [8] was inactive.

With `CC[C@H](NC(C)C)[C@H](O)c1ccc(O)c(O)c1`, the Potency entry in [5], in [3] and in test [4] was “inactive” each time.

For the compound `CN1CCc2cccc3c2[C@@H]1Cc1ccc(O)c(O)c1-3`, the Potency entry in [6] and in [4] was “inactive” throughout. In addition, the Potency in [10] is 12.6 µM (active). For the same compound, in test [11], the result was inactive.

On to `C[C@@H](COc1ccccc1)N(CCCl)Cc1ccccc1`, for which the figures for the Potency in [6] and in [7] were 0.158 µM (active) and 2 µM (active), respectively.

`CC(C)COC[C@H](CN(Cc1ccccc1)c1ccccc1)N1CCCC1`: the Potency result in [5], in test [3] and in test [4] was “inactive” each time. In addition, the Potency in test [6] is 0.0158 µM (active).

For the compound `C[C@H](NCCc1ccc(O)cc1)[C@@H](O)c1ccc(O)cc1`, in test [2], the Potency entry was “inactive”. Also, the Potency in test [3] is 12.6 µM (active).

As for `OCCN1CCN(CC/C=C2\c3ccccc3Sc3ccc(C(F)(F)F)cc32)CC1`, the Potency entry in test [5] is “inactive”. For the same compound, the results for the Potency in [3] and in [4] were 0.891 µM (active) and 5.01 µM (active), respectively.

Take `CC(CCC(=O)O)C1CCC2C3C(O)C[C@@H]4CC(O)CC[C@@]4(C)C3CC[C@@]12C` (stereo partly drawn): in test [12], the result was inactive.

`CCOc1ccc(NC(=O)c2c(NC(=O)Cc3ccccc3)sc3c2CCC(C)C3)cc1` (stereo not drawn): the Potency was 5.62 µM (active) in test [13] and 8.91 µM (active) in [14]. The Potency result in [15] is “inactive”.

With `C1CCN2C[C@H]3C[C@H](CN4CCCCC34)C2C1` (stereo partly drawn), the Potency result in test [16] is “inactive”. Further, in test [12], the compound was called inactive.

As to `C[N+]1(C)CCC[C@@H](OC(=O)C(O)(c2ccccc2)c2ccccc2)C1`, in test [7], the Potency result was “inactive”.

`CCCCOc1ccc(CN2C(=O)C(=O)c3cc(Br)cc(C)c32)cc1OC`: the Potency in [13] is 10 µM (active); in [14], 8.91 µM (active). Further, the Potency result in test [15] was “inactive”.

With `O=c1c(O)c(-c2ccc(O)cc2)oc2ccccc12`, the Potency in test [1] was 12.6 µM (active). Further, the Potency result in test [5] and in [16] was “inactive” in each case. The compound was called inactive in test [12].

Take `CC1CC2C3CCC4=CC(=O)C=C[C@@]4(C)[C@]3(F)C(O)C[C@]2(C)[C@]1(O)C(=O)CO` (stereo partly drawn): the Potency result in [16] was “inactive”. Besides, the compound was called inactive in test [12].

For `Nc1ccccc1C(=O)CC(N)C(=O)O` (stereo not drawn), the Potency entry in test [1] and in test [16] was “inactive” in each case. Further, the call in test [12] was inactive.

In the case of `C[C@@](N)(Cc1ccc(O)cc1)C(=O)O`, the Potency entry in [1] was “inactive”. Besides, the compound was called inactive in test [12] and in test [8].

On to `CC1(C)Oc2ccc(C#N)cc2[C@H](N2CCCC2=O)[C@H]1O`, for which the Potency result in test [17] and in test [7] was “inactive” in each case.
